Source: ChEMBL document CHEMBL3988442, “University of Dundee, Small-Polar-MMV Screening Library” (2021)
For some assays here: Potency and affinity values are given separately.

Columns and labels:
Set-up in all cases: scale not given: direction of the effect not stated beside the values
[1] = target: Protein translocase subunit SecA (Escherichia coli (strain K12)) (UniProt P10408); test: Assay to Identify E. coli SecA ATPase Inhibitors; type: functional; conditions: 30 µM
[2] = target: T1, Ubiquitin-activating enzyme e1, putative (Leishmania donovani (strain BPK282A1)) (UniProt E9BSI1); test: Leishmania donovani Ubiquitin Activating Enzyme (LdE1); type: functional; conditions: 30 µM
T1 sequence (whole entry): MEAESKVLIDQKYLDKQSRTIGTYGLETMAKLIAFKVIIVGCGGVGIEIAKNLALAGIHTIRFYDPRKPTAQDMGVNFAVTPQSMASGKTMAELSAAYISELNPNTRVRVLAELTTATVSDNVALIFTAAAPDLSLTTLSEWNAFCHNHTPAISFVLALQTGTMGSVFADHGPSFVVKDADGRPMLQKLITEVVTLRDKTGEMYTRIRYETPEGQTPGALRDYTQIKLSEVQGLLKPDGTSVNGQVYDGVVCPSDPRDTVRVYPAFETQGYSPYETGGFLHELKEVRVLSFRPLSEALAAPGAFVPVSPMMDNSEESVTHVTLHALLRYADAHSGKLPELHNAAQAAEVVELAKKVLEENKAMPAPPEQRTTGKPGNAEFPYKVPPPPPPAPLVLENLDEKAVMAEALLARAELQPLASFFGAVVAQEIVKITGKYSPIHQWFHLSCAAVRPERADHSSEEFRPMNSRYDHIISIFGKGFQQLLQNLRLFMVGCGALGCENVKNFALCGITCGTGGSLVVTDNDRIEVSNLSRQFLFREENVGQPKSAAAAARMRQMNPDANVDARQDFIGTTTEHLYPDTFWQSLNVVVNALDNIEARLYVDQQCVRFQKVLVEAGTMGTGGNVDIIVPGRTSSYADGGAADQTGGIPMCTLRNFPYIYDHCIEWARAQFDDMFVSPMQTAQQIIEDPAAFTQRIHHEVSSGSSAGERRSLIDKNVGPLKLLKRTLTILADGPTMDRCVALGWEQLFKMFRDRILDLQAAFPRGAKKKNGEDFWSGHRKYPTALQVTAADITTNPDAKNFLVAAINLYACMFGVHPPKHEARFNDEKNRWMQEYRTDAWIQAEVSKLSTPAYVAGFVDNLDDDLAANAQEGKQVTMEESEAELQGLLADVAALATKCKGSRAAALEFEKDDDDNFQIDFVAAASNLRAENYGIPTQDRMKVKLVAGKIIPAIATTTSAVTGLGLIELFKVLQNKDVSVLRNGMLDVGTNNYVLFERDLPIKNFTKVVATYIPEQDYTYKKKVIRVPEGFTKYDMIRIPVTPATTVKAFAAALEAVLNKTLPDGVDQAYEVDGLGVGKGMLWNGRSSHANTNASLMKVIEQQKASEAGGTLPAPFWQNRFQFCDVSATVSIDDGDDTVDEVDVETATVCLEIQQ

[3] = target: AMP-activated protein kinase, AMPK (Homo sapiens) (UniProt P54646+O43741+P54619+Q9UGJ0+Q9Y478+Q13131+Q9UGI9); test: AMP-dependent Kinase enzyme assay. An in vitro enzyme assay that detects ADP turnover that is directly proportional to AMPK activity. This uses naive AMPK that is activated during the assay with MK-8722; type: functional; conditions: 30 µM
[4] = target: Sialic acid-binding Ig-like lectin 9 (Homo sapiens) (UniProt Q9Y336); test: Hs-Siglec9 ALPHAscreen SOP 20170721; conditions: 10 µM
Sialic acid-binding Ig-like lectin 9 (Homo sapiens), sequence (Q9Y336 whole entry): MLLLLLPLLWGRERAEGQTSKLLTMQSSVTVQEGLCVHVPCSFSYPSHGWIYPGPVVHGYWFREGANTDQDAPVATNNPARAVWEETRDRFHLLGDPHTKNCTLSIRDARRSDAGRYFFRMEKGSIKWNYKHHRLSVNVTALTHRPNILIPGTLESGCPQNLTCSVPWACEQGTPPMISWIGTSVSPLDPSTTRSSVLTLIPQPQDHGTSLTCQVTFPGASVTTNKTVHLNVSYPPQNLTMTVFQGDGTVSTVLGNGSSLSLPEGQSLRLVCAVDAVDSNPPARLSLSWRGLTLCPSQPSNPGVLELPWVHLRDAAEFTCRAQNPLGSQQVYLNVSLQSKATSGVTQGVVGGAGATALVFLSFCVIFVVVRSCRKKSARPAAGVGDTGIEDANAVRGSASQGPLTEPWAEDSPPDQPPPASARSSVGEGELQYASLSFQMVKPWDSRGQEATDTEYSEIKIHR

Trypanosoma cruzi = test: Trypanosoma cruzi phosphomannomutase and mannose-1-phosphate guanylyltransferase assay; type: functional; conditions: 10 µM
[5] = target: T2, Arginase-2, mitochondrial (Homo sapiens) (UniProt P78540); test: in vitro enzyme assay to detect the production of urea directly proportional to the activity of Arginase II; type: functional; conditions: 33.3 µM; note: in the data most compounds retested in dose-response had high values
T2 sequence (whole entry): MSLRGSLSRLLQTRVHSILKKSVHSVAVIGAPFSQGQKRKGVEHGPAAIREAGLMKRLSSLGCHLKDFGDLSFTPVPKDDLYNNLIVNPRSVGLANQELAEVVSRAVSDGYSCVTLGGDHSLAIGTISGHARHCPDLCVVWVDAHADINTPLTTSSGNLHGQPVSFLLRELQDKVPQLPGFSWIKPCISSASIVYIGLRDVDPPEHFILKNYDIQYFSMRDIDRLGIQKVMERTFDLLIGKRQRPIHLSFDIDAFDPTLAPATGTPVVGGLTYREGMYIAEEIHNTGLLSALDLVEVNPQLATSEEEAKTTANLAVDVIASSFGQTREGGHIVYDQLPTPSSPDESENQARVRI

[6] = target: T3, Proteasome subunit beta (Trypanosoma cruzi) (UniProt O96673); test: Trypanosoma cruzi proteasome chymotrypsin-like activity (TcProtChymo) assay.; note: in the data most compounds retested in dose-response had high values; type: functional; conditions: 9.37 µM
T3 sequence (whole entry): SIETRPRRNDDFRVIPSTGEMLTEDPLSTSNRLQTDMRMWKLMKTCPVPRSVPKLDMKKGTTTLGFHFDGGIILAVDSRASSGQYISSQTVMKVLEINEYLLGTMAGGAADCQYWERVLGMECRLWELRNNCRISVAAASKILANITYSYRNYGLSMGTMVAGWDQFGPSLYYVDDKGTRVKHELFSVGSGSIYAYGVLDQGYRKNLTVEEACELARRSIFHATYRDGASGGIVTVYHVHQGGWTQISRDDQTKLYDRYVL

Homo sapiens = organism: Homo sapiens; test: To identify inhibition of the IFN signalling (Jak-Stat) pathway via expression of an eGFP reporter gene under the control of an IFN-stimulated response element (ISRE) containing MxA promoter.; type: functional; conditions: 30 µM
[7] = target: T4, Tyrosyl-tRNA synthetase, putative (Trypanosoma cruzi (strain CL Brener)) (UniProt Q4DSP6); test: Trypanosoma cruzi tyrosyl tRNA synthetase (TcYRS) _High Tyrosine SOP; type: functional; conditions: 30 µM; note: in the data most compounds retested in dose-response had high values
T4 sequence (whole entry): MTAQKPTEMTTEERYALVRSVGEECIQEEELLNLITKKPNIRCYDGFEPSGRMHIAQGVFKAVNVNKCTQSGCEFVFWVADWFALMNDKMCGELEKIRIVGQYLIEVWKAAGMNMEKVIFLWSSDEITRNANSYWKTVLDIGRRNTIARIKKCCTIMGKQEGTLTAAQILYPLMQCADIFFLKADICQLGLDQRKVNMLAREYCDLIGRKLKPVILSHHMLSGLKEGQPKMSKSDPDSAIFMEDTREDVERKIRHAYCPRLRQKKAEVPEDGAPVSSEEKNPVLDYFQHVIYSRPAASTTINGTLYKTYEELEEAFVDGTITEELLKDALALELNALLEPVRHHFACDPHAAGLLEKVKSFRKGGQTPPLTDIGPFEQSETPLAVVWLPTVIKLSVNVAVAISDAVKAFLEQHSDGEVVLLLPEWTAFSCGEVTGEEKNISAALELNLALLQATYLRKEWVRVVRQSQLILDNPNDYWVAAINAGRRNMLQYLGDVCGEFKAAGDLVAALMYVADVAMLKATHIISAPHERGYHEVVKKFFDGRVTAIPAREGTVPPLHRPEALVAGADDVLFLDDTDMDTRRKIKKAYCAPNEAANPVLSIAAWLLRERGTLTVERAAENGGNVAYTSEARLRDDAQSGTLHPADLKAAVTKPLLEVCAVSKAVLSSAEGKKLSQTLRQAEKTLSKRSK

[8] = target: T4, Tyrosyl-tRNA synthetase, putative (Trypanosoma cruzi (strain CL Brener)); test: Trypanosoma cruzi tyrosyl tRNA synthetase (TcYRS) SOP; type: functional; conditions: 30 µM
[9] = target: Chromo domain-containing protein 1 (Saccharomyces cerevisiae (strain ATCC 204508 / S288c) (Baker's yeast)) (UniProt P32657); test: ScCHD-1 Enzyme Inhibition Assay; type: functional; conditions: 30 µM; note: in the data most compounds retested in dose-response had high values
Chromo domain-containing protein 1 (Saccharomyces cerevisiae (strain ATCC 204508 / S288c) (Baker's yeast)), sequence (P32657 whole entry, the tested form may be a part): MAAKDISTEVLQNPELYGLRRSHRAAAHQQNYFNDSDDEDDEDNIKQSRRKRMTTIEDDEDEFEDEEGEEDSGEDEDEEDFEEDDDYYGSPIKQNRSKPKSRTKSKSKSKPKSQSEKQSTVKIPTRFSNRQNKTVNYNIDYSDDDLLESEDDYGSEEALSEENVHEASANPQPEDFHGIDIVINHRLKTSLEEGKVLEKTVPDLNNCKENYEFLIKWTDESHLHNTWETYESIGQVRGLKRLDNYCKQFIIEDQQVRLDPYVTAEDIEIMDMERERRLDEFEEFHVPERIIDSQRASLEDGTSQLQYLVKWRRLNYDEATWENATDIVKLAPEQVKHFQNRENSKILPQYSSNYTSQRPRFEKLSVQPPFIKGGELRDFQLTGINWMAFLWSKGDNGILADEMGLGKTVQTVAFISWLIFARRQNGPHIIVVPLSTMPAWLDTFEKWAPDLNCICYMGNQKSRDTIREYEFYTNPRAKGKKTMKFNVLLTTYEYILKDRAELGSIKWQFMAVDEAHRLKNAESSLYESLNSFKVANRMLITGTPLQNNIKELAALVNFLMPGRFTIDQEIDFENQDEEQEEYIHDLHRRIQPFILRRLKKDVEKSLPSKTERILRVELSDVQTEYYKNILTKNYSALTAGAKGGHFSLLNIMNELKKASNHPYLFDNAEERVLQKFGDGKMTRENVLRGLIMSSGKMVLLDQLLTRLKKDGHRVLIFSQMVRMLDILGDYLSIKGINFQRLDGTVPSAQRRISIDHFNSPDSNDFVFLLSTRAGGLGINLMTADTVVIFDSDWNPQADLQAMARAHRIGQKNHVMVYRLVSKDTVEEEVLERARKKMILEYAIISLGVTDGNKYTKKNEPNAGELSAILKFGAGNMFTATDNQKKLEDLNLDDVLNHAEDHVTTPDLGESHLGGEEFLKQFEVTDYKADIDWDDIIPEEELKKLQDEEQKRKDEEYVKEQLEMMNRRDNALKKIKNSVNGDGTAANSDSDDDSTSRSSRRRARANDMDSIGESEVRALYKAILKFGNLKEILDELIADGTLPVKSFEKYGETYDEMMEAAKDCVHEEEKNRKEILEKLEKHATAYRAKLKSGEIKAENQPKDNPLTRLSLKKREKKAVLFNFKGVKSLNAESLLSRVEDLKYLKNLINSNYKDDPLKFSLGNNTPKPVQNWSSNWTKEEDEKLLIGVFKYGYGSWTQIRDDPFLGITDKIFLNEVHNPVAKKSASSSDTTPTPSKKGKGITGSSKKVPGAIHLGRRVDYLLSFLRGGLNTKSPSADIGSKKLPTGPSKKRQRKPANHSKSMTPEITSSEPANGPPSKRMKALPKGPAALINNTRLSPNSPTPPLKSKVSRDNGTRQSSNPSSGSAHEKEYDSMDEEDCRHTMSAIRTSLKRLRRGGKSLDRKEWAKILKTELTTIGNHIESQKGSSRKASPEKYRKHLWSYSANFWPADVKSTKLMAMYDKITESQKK

Protein translocase subunit SecA (Escherichia coli (strain K12)), sequence (P10408 whole entry): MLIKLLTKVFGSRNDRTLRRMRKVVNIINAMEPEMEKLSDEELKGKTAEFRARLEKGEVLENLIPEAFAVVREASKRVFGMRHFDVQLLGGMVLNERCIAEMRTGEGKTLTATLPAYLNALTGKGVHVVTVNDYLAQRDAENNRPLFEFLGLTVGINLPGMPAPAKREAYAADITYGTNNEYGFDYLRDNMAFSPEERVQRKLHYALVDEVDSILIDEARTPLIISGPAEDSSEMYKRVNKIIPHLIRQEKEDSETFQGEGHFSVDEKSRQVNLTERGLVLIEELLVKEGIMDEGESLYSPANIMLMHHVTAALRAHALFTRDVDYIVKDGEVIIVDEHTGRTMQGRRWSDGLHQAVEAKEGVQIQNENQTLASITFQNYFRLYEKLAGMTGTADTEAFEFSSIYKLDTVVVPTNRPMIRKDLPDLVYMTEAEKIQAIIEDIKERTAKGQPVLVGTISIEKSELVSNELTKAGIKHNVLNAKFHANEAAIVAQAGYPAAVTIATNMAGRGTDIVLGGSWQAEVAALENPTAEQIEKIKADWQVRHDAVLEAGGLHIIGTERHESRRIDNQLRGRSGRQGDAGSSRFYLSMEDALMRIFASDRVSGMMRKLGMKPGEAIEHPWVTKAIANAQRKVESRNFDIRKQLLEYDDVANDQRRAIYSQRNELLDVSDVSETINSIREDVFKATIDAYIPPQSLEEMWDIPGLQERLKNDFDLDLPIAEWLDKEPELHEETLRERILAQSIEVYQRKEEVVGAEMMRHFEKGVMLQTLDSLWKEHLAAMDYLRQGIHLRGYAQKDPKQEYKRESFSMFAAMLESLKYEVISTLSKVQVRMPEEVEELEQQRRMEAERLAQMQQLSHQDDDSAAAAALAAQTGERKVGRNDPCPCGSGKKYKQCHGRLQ

Compound | Percent Effect [1] | Percent Effect [2] | Percent Effect [3] | Percent Effect [4] | Percent Effect (Trypanosoma cruzi) | Percent Effect [5] | Percent Effect [6] | Percent Effect (Homo sapiens) | Percent Effect [7] | Percent Effect [8] | Percent Effect [9]
CC(C(=O)NCCN1CCCCCC1)n1cncn1 (stereo not given) | -5.19% | 13.2% | -5.03% | 2.07% | 4.76% | 1.8% | 3.98% | -5.88% | 4.43% | 13.6% | -5.88%
CCCNC(=O)c1ccc2c(c1)C(=O)N(CC(C)C)C2=O | -2.78% | -8.11% | 0.767% | 5.78% | -2.32% | -10% | 3.45% | 0.98% | 0.529% | 2.44% | -2.46%
CN1C(=O)C(C)(C)COc2cc(NS(=O)(=O)Cc3ccccc3)ccc21 | -1.91% | 16.4% | -12.8% | -8.62% | 3.72% | -2.73% | 15.6% | 57.7% | 7.53% | 12.5% | -6.62%
COc1ccc(CNC(=O)NC2CCC(O)CC2)c(C(F)(F)F)c1 (stereo not given) | -1.24% | -9.72% | -2.59% | -9.45% | -4.57% | 1.32% | 14% | -1.15% | 3.16% | 2.56% | -2.64%
CCCNC(=O)Nc1cc2c(cc1SC)OCCO2 | -5.72% | 13.5% | -3.48% | 12.2% | 2.93% | 11.2% | 10.7% | -1.29% | 8.91% | 8.54% | -6.19%
O=S(=O)(CCNCc1ccc2c(c1)CCO2)N1CCOCC1 | -6.32% | -2.7% | -3.09% | 10.1% | -3.67% | -3.33% | 11.7% | -0.791% | -0.529% | -4.88% | -4.8%
Cc1ccccc1CNC(=O)CN1CCN(Cc2nccn2C)CC1 | -1.84% | 21.6% | -6.67% | 6.22% | 2.74% | -10.8% | 18.4% | 2.02% | 8.37% | 25.9% | -9.21%
Cc1csc(CNC(=O)Nc2cc(C(F)(F)F)c[nH]c2=O)n1 | -1.61% | 6.94% | 2.39% | 2.89% | 6.71% | 1.77% | 13.3% | 8.26% | 7.37% | 10.3% | -3.2%
Cc1oc(-c2ccco2)nc1CC(=O)N1CCC(C(O)C(F)(F)F)CC1 (stereo not given) | -2.39% | 0% | -2.68% | 2.74% | 6.76% | -4.42% | -5.58% | -30% | -0.952% | 9.41% | -13.1%
Cc1ccc(CN2CC[C@H]3C[C@@H](c4nc(C5CC5)cs4)O[C@@H]3C2)o1 | -2.45% | 2.6% | 0.23% | 10% | 10.1% | -48.3% | 16.3% | 36.5% | 10.8% | 16.1% | -1.64%
